Hits are enriched below; roughly 2.6% of the tested compounds scored in any of these assays.
Mcl1 Bid PPI: disrupts binding of human Mcl-1 to Bid peptide. Q07820. TR-FRET Mcl-1/Bid-Dy647 peptide binding, 1536-well. 220,000 compounds, 0.97% hits. inhibition, % at 21.7 µM;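 active means compounds that cut the binding signal by more than half at the single screening dose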;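 further: His-tagged Mcl-1 with europium anti-His antibody binding Bid BH3 peptide; 0% = Mcl-1 plus peptide wells and 100% = peptide-only wells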
Target sequence (Q07820 whole entry, looked up): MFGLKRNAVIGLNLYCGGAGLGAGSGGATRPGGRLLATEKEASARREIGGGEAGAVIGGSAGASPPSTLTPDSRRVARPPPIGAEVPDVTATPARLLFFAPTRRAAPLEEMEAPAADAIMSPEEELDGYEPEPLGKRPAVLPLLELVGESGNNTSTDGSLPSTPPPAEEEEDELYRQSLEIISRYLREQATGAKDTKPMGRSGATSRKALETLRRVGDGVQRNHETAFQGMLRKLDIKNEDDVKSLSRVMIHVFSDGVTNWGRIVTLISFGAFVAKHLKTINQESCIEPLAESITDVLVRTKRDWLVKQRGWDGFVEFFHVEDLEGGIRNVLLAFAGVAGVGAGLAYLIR
14-3-3 Bad PPI: disrupts binding of bovine 14-3-3 zeta to phospho-Bad peptide; P63103; 220,000 compounds, 0.71% hits; TR-FRET 14-3-3zeta/Dy647-pBad peptide displacement, 1 h; inhibition, % at 21.7 µM;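 active means inhibition above about 70%, limit read from the data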;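 further: 0% = full 14-3-3 plus peptide FRET controls and 100% = background without 14-3-3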
eIF4E-4G inh: eIF4E/eIF4G interaction inhibition in translation initiation; P63073+Q04637; TR-FRET eIF4E-eIF4GI(517-606) binding, 2 h; inhibition, % at 21.7 µM; 220,000 compounds, 0.37% hits; AID 782;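 active means inhibition above about 30%, limit read from the data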;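 further: 0% = full FRET control wells and 100% = background wells lacking eIF4GI fragment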
Mcl1-Noxa inh: Mcl-1/Noxa interaction inhibition | TR-FRET Mcl-1/Noxa peptide binding, 2 h | inhibition, % at 21.7 µM | Q07820 | 220,000 compounds, 1.5% hits;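 active means compounds that cut the protein-peptide binding signal by more than 50% relative to plate controls in a single-dose test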;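 further: His-tagged Mcl-1 with rhodamine Noxa BH3 peptide and terbium anti-His antibody; 0% = Mcl-1 plus Noxa peptide wells and 100% = peptide-only wells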
Bim-Mcl-1: human Bim-Mcl-1 interaction inhibition. Q07820. Bead-based flow cytometry, Bim peptide-Mcl-1 binding. inhibition, % at 10 µM. 190,000 compounds, 0.1% hits. AID 1009; in the data active means inhibition above about 40%;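 further: 0% = no compound tracer wells and 100% = peptide blocker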
MCL1-BIM inh: MCL1-BIM-BH3 interaction inhibition (human); GST-MCL1 / FITC-Bim-BH3 fluorescence polarization; inhibition, % at 10.9 µM; 320,000 compounds, 0.68% hits; AID 2057;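 active means inhibition above the mean inhibition of all tested compounds plus 3 SD, set per campaign, cut at about 40% in these data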;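 further: 0% = DMSO wells and 100% = unlabeled Bim-BH3 peptide control; higher means more loss of mP so more displacement of Bim peptide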
BCLXL inh confirm: Bcl-xL (human) inhibition, MCL1 counter-screen confirmation; shares compounds with MCL1-BIM inh; inhibition, % at 10.9 µM; GST-Bcl-xL / FITC-Bim BH3 peptide FP binding; AID 2166; 1,700 compounds, 54% hits;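 active means inhibition above a cutoff equal to the mean inhibition of all tested compounds plus 3 SD, cut at about 30% in these data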;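 further: 0% = DMSO wells and 100% = unlabeled Bim BH3 control peptide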
Target sequence (Q07817 whole entry, looked up): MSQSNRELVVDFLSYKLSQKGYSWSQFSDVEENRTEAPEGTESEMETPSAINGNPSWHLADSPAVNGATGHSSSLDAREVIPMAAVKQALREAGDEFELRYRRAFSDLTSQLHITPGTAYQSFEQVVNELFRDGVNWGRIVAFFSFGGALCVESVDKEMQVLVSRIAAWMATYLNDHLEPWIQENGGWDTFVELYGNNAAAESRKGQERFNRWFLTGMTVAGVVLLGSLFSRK
MCL1 inh confirm: MCL1-BIM-BH3 interaction inhibition, confirmation; inhibition, % at 10.9 µM; AID 2168; shares compounds with MCL1-BIM inh; 1,700 compounds, 61% hits; GST-MCL1 / FITC-Bim-BH3 fluorescence polarization;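 active means inhibition above the average of all tested compounds plus 3 SD, cut at about 40% in these data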;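 further: 0% = DMSO wells and 100% = unlabeled Bim-BH3 control peptide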
* marks the source's active call; other numbers are inactive results; / = not tested or not shown; + = active, no number; ! = not active in a repeat; [ ] = remark or other dose.

SMILES | Mcl1 Bid PPI | 14-3-3 Bad PPI | eIF4E-4G inh | Mcl1-Noxa inh | Bim-Mcl-1 | MCL1-BIM inh | BCLXL inh confirm | MCL1 inh confirm
CCN(CC)S(=O)(=O)c1cccc(C(=O)N/N=C2\CCCC(=O)C2)c1 | -36.1 | -3.8 | -2.6 | -1.1 | / | 55.9* | 8.4 | 12.7
O=C(CNC(=O)/C=C/c1ccco1)N=Nc1c(O)[nH]c2ccccc12 | / | / | / | / | / | 41.8* | 28.3 | 56.9*
CCc1nnc(NC(=O)CSc2sc3c(O)cc(=O)[nH]c3c2C#N)s1 | / | / | / | / | / | 48.2* | 32.5* | 57.9*
N#Cc1c(N)sc(=S)c2c1CCCCC2 | 25.2 | 37.6 | 1.8 | 71.0* | -4.0 | 113.0* | 61.6* | 75.5*
O=C(NC1CCCCC1)c1cccnc1Sc1ccccc1 | / | / | / | / | / | 5.7 | / | /
Cc1c(NC=C(C#N)C#N)c(=O)n(-c2ccccc2)n1C | -43.6 | -8.5 | 1.3 | 5.3 | -2.0 | 74.9* | 11.3 | 19.2
O=C(O)c1cc(S(=O)(=O)Nc2ccc(N3CCCCC3)cc2)ccc1Cl | -47.9 | -13.7 | 3.5 | 46.2 | 2.0 | 1.8 | / | /
CN1C(=O)c2ccc(N(C)C)cc2C1=O | -19.6 | -8.8 | 6.3 | -13.3 | -4.0 | 35.5 | / | /
Cc1ccc(C)c(-n2c3nc(=O)[nH]c(=O)c-3cc3cc([N+](=O)[O-])ccc32)c1 | -14.8 | -23.2 | 11.2 | 31.6 | 0.0 | 86.7* | 50.7* | 74.0*
CC(=O)Nc1ccc(N=Cc2nc(-c3ccc(C)cc3)oc2O)cc1 | 63.9* | 69.1 | -4.9 | 65.0* | 2.0 | 90.3* | 59.9* | 60.7*
Cc1ccc(S(=O)(=O)N2CCCC2)cc1C(=O)Nc1ccc(-n2cnnn2)cc1 | / | / | / | / | / | 7.0 | / | /
Cc1ccc(C(=O)COC(=O)c2cc(=O)[nH]c3ccccc23)cc1C | 0.0 | -15.3 | 9.8 | 6.1 | 2.0 | -5.1 | / | /
CCOC(=O)NC1(Nc2ccc(C)cc2)Oc2ccccc2O1 | -37.0 | 7.2 | 1.9 | 10.9 | 0.0 | 58.0* | 41.1* | 46.0*
CN(CC(=O)Nc1ccc(Cl)c(Cl)c1)C(=O)CC1OC(=O)c2ccccc21 (configuration not stated) | / | / | / | / | / | 5.1 | / | /
CCC1OC2(C)OC(=N)C1(C#N)C(C#N)(C#N)C2c1ccccc1 (configuration not stated) | -33.1 | -8.5 | 1.2 | 17.7 | -1.0 | 54.7* | 14.1 | 11.9
Cn1c(=O)c(Nc2ccc(Cl)cc2)c2c3c(cccc31)C(=O)c1ccccc1-2 | -35.8 | -1.4 | 2.1 | -5.2 | 15.0 | + | 161.9* | 197.2*
C/C(=N\NC(=O)c1cc(O)ccc1O)c1cccc(NC(=O)c2ccc(Cl)cc2)c1 | / | / | / | / | / | 48.5* | 28.2 | 47.1*
CC1=C[C@H](C)[C@H](c2c(F)cccc2Cl)CC1=O | / | / | / | / | / | -5.4 | / | /
CC(C)(C)c1ccc(C(=O)O[C@H]2[C@H](Cc3ccccc3)NS(=O)(=O)[C@H]3C[C@@H]4C=C[C@]23O4)cc1 | / | / | / | / | / | 7.0 | / | /
Cc1cccc(-n2c3nc(=O)[nH]c(=O)c-3cc3cc([N+](=O)[O-])ccc32)c1 | -38.5 | 7.1 | 3.5 | 0.7 | 0.0 | -1.2 | / | /
CC1(C)Cc2c(c(-c3ccco3)[nH]c(=O)c2C#N)CS1 | -45.0 | -4.5 | 1.5 | 8.1 | -3.0 | 148.2* | 94.4* | 125.4*
COc1ccc(Cl)cc1C(=O)NNC(=O)CSc1nnc2ccccn12 | -21.6 | -7.1 | 1.3 | 3.9 | 0.0 | 40.4* | 1.4 | 20.3
Cc1ccc2c(CC(=O)O)coc2c1 | 2.5 | 9.0 | -4.0 | 12.0 | -1.0 | 3.8 | / | /
CCN(CC)c1ccc2c(c1)CCCN2 | -55.3 | 11.2 | -3.4 | 69.0* | 14.0 | 128.2* | 28.4 | 19.2
Oc1c(C=Nc2cccc3cccnc23)sc2ccccc12 | 48.7 | 10.3 | 5.1 | -10.1 | -9.0 | 128.2* | 36.7* | 99.0*
SMILES | Mcl1 Bid PPI | 14-3-3 Bad PPI | eIF4E-4G inh | Mcl1-Noxa inh | Bim-Mcl-1 | MCL1-BIM inh | BCLXL inh confirm | MCL1 inh confirm
COc1ccc(CCNC(=O)c2c(N)no[n+]2[O-])cc1OC | -9.4 | -5.6 | -4.6 | -16.5 | 0.0 | 95.8* | 1.6 | -0.9
N#Cc1ccccc1COc1cccc2c1CCCC2O (configuration not stated) | / | / | / | / | / | 3.4 | / | /
O=C(OCCc1ccccc1)c1cc(O)c(O)c(O)c1 | / | / | / | / | / | 53.9* | 40.7* | 75.3*
Cc1nn(CCC(N)=O)c2nc(-c3cccs3)cc(C(F)(F)F)c12 | -14.6 | -9.1 | -3.3 | -15.7 | -5.0 | 4.0 | / | /
CCCN1CCN(S(=O)(=O)c2cn(C)nc2C)CC1 | / | / | / | / | / | 84.4* | 76.9* | 96.0*
c1ccc(-c2ccccc2-c2nc(-c3ccncc3)no2)cc1 | 8.1 | 9.0 | 3.1 | 46.3 | -2.0 | 9.8 | / | /
COC(=O)c1ccc(N)cc1O | -29.7 | 0.8 | -0.2 | 3.8 | 5.0 | 5.2 | / | /
CN(C(=O)CN1C(=O)NC(C)(c2cccc(Br)c2)C1=O)C1CCCCC1 (configuration not stated) | / | / | / | / | / | 82.2* | 3.7 | 0.0
Cc1ccc(N=Nc2c(O)n(CN3CCOCC3)c3ccccc23)cc1 | -27.9 | -10.4 | -4.2 | -3.2 | -2.0 | 77.6* | -22.3 | -36.0
COc1ccc(OCC(O)CNC(=O)c2ccc(OC)cc2)cc1 (configuration not stated) | -9.2 | 0.1 | 1.2 | 4.9 | 0.0 | 44.5* | 4.8 | 6.9
CCOC(=O)C1=C(CSc2nc3c(cc2C#N)CN(C)CC3)OC(N)=C(C#N)C1c1ccncc1 (configuration not stated) | -3.4 | 0.7 | -2.4 | 12.1 | -2.0 | 143.4* | 107.9* | 119.0*
COc1c(N2CCNC(C)C2)c(F)cc2c(=O)c(C(=O)O)cn(C3CC3)c12 (configuration not stated) | / | / | / | / | / | 5.4 | / | /
CCN(c1ccccc1)S(=O)(=O)c1ccc(Cl)c(NC(=O)CN2CCN(C)CC2)c1 | / | / | / | / | / | -24.7 | / | /
C=CCOc1ccc(C2OC34CCCCC3C(C#N)(C#N)C2(C#N)C(=N)O4)cc1 (configuration not stated) | -86.7 | -5.1 | 0.3 | -3.7 | 2.0 | 114.8* | 76.0* | 93.9*
Cc1c2cc(O)c(=O)cc-2oc2cc(O)c(O)cc12 | / | 92.8* | 34.7*![fluorescence artefact?] | / | / | / | 114.5* | /
CCc1cc(=S)n2c([nH]c3ccccc32)c1C#N | -44.2 | -8.2 | 3.0 | 29.4 | -2.0 | 17.3 | / | /
Cc1ccc2[nH]c(C(=O)N3CCN(C(c4ccccc4)c4ccccc4)CC3)cc2c1 | / | / | / | / | / | 3.3 | / | /
